ROMK primary – modulators of human ROMK potassium channel; P48048; Tet-inducible ROMK, thallium flux fluorescence; actives lie on both sides; B-score at 10 µM; actives 2% (n = 130,000);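 active = signal ratio slope over the read window, or its plate-corrected B-score, at least 3 SD from the plate mean, either direction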;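 also: B-score of the F/F0 ratio slope over 7 to 12 s after thallium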
Lmaj promast – reduces viability of Leishmania major promastigotes | resazurin fluorescence viability | inhibition, % at 10 µM | actives 9% (n = 200,000) | AID 1063; in the data active = inhibition above about 50%;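 also: promastigotes grown with compound for 44 hours at 28 °C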
bCat KO growth – beta-catenin-lacking colon tumor cell growth suppression | HCT116 beta-catenin knockout viability, CellTiter-Glo, 60 h; stronger effect = lower value | viability, % at 10 µM | actives 1.5% (n = 140,000) | AID 818;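 active = viability at or under a set limit, the compound median less 4 SD, cut at about 6% in these data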;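 also: 0% = Hyamine 1622 control at 20 µM and 100% = untreated cell control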
PTEN del growth – PTEN-deleted cell growth suppression. actives 1.2% (n = 140,000). HCT116 PTEN-null viability, CellTiter-Glo, 60 h; stronger effect = lower value. AID 827. viability, % at 10 µM;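 active = viability at or below a set limit, 4 SD under the median of all tested compounds, cut at about 3.7% in these data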;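 also: PTEN knockout HCT116 line with beta catenin targeted HCT116 as companion control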
p97 ATPase inh – inhibitors of human p97 ATPase | P55072 | recombinant p97 ATPase, Kinase-Glo ATP luminescence, 3 h | inhibition, % at 8 µM | actives 0.42% (n = 220,000) | AID 1481; in the data active = inhibition above about 15%;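 also: 0% = DMSO vehicle and 100% = wells lacking enzyme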
Target sequence (P55072 whole entry, looked up): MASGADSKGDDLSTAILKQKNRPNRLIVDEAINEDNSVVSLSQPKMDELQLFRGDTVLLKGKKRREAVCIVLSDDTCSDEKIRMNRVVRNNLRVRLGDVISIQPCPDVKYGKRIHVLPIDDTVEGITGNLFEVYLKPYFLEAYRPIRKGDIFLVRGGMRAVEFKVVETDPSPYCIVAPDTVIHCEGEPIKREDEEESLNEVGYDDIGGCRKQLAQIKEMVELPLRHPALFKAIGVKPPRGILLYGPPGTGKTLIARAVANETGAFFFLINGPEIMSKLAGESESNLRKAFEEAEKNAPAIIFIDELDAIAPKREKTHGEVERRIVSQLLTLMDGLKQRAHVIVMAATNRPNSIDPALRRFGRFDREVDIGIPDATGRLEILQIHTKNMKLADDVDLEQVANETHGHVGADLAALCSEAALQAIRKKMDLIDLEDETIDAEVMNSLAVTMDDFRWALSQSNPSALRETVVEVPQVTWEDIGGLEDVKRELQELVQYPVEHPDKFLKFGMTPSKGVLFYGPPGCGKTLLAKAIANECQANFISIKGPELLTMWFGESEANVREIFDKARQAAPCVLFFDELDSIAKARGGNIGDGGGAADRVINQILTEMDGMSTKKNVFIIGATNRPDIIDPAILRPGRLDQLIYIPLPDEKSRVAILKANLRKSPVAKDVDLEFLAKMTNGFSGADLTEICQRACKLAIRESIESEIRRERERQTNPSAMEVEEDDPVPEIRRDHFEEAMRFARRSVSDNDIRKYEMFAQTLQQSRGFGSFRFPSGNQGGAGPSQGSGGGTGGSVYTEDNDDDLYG
Insulin prom inh – TRM-6 insulin promoter activity inhibition | TRM-6 cells (human fetal islet line), insulin promoter-eGFP reporter, imaging; reporter expression induced with tamoxifen | inhibition, % at 2 µM | actives 0.9% (n = 130,000) | AID 1273;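 active = inhibition above the mean plus 3 SD, with well images judged a real hit on visual review, cut at about 60% in these data, passing the limit was not always enough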
p97 confirm – human p97 ATPase inhibition, confirmation | shares compounds with p97 ATPase inh | recombinant p97 ATPase, Kinase-Glo ATP luminescence | inhibition, % at 8 µM | actives 44% (n = 760);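 active = percent inhibition of p97 ATPase above a set limit, the primary screen's mean plus 3 SD, cut at about 15% in these data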;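 also: 0% = DMSO wells and 100% = wells lacking p97 protein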
Starred values were filed as active, the others as inactive; x = no result shown. In the library only some 10% were active in any assay of this set; here they are far more common.

SMILES	ROMK primary	Lmaj promast	bCat KO growth	PTEN del growth	p97 ATPase inh	Insulin prom inh	p97 confirm
Cc1cc(Nc2ccccc2)nc(-c2ccccc2O)n1	x	11	45	28	25*	64	40*
O=C(NCCC1CC1(Cl)Cl)Nc1ccccc1 (centres undefined)	-0.11	x	x	x	23*	x	6
CC(C)N(C(=O)CSc1nc2ccccc2c(=O)[nH]1)C(C)C	-1	-5	x	x	0	-29	x
CC1CCc2c(sc(NC(=O)Cn3cnc([N+](=O)[O-])n3)c2C(N)=O)C1 (centres undefined)	0.078	40	x	x	-4	-9	x
Cc1ccc(N=c2c([N+](=O)[O-])nn(-c3ccc4c(c3)OCCO4)n2O)c(Cl)c1	-0.0034	18	x	x	-1	40	x
CCC(=O)Nc1ccc(Br)c(Cl)c1	-0.83	-1	92	95	16*	62	11
Cc1ccc(S(=O)(=O)Nc2ccc3nc(-c4cccn4C)[nH]c3c2)cc1	-1.1	13	91	87	1	24	x
Nc1cccc2cnccc12	0.5	8	98	105	16*	x	8
O=C(O)c1cccc(CN2C(=O)SC(Nc3cccc4ccccc34)C2=O)c1 (centres undefined)	0.044	-6	x	x	17*	32	13
C/C(=N\NC(=O)c1ccc(NS(=O)(=O)c2cccs2)cc1)c1ccc(O)cc1O	x	x	x	x	20*	x	20*
COc1ccc(-c2nc3c4ccccc4ccn3c2C=O)cc1	0.058	1	x	x	15*	41	3
Cc1ccccc1NC(=O)Cc1cccc(C(F)(F)F)c1	-0.77	0	x	x	3	x	x
c1ccc(Nc2nc(NCc3ccco3)c3ccccc3n2)cc1	x	x	x	x	22*	x	28*
Cc1ccc(NC(=S)Nc2cccc3cnccc23)cc1C	0.01	17	x	x	24*	x	3
O=C(CCl)Nc1cn(-c2ccccc2)nc1-c1ccc(F)cc1	-0.0026	84*	x	x	17*	x	26*
N#CCCN(C(=O)COC(=O)c1ccc(S(=O)(=O)Nc2ccccc2)cc1)c1ccccc1	-0.72	-3	82	92	2	-21	x
CCOP(=O)(OCC)C(O)c1cc(OC)c(OC)c(OC)c1 (centres undefined)	-0.042	-7	84	88	6	18	x
CCCCC(=Nc1ccc(N)cc1)C1=C(O)C(C(=O)OC)C(C)(C)CC1=O (centres undefined)	-0.12	68*	95	106	18*	-30	9
O=C1CCCC2=C1C(c1ccccc1)CC(=O)N2c1ccc(F)cc1F (centres undefined)	0.89	-2	x	x	8	-27	x
Cc1[nH]c2ccccc2c1/C=N/NC(=O)c1cc(-c2cccs2)[nH]n1	0.096	24	71	66	16*	-7	32*
CN(CCC#N)C(=O)CSc1nc2scc(-c3ccccc3)c2c(=O)[nH]1	0.38	-9	102	108	16*	54	9
Cc1ccc2nsnc2c1NC(=O)c1ccc(-c2cc(Cl)ccc2Cl)o1	x	0	76	59	-1	-27	x
Cc1cccc(Nc2cc(C)c3c(O)cccc3n2)c1C	-0.71	99*	23	20	23*	-37	16*
Cc1cc(SCC(=O)c2ccc(O)c(O)c2)n2nc(C)c(-c3ccccc3)c2n1	x	x	x	x	15*	x	18*
S=c1[nH]c2ccccc2o1	0.054	-3	x	x	-3	-33	x
SMILES	ROMK primary	Lmaj promast	bCat KO growth	PTEN del growth	p97 ATPase inh	Insulin prom inh	p97 confirm
COCCCNc1nc2nonc2nc1N1CCN2CCCC2C1 (centres undefined)	x	x	x	x	16*	x	2
CC(=O)Nc1ccc(-n2nnnc2SCC(=O)Nc2cccc(NC(=O)c3ccco3)c2)cc1	x	x	x	x	-1	x	x
CCOc1ccccc1CN1C(=O)c2ccccc2C1C(=O)NC(C)CC (centres undefined)	-0.06	84*	92	96	19*	-56	9
COc1ccnc(Oc2ccccc2)c1C(N)=O	x	-3	x	x	2	x	x
COc1ccc(COC(=O)C2=C(C)NC(=O)NC2c2ccc(O)c(OC)c2)cc1 (centres undefined)	1.2	-4	109	104	0	x	x
CC1(C)CC(=O)c2cc(C(=O)O)c(=O)n(-c3ccccc3)c2C1	0.79	-3	106	110	-4	-17	x
O=C(O)Cc1c[nH]c2cccc(O)c12	x	-9	x	x	17*	x	19*
COC(=O)c1ccccc1NC(=O)c1sc(N)nc1C	-0.61	14	103	109	15*	x	7
CC(C(=O)Nc1ccc2c(c1)OCO2)N1CCN(C)CC1 (centres undefined)	x	x	x	x	22*	x	4
COc1ccc(C(c2c(C)[nH]n(-c3ccccc3)c2=O)c2c(C)[nH]n(-c3ccccc3)c2=O)cc1OC	-1.1	88*	93	98	30*	-11	5
O=C(NC1(O)C(=O)c2ccccc2C1=O)c1ccc(C(F)(F)F)cc1	-0.24	x	x	x	27*	x	28*
Cc1cc(Nc2nc3ccccc3nc2Cl)n(-c2ccccc2C)n1	x	31	58	61	15*	21	11
CC(C)NC(=O)Cn1cc(C(=O)COc2ccccc2)c2ccccc21	0.32	-5	x	x	-4	x	x
COc1ccc(CN2CCC(C(=O)N3CCN(c4ccccc4F)CC3)CC2)cc1OC	x	-2	88	84	-5	16	x
C=CCNC(=O)C(=O)N/N=C/c1ccco1	x	-6	83	94	-3	x	x
O=C1CC(=O)N(c2cccc(F)c2)N1	-0.006	-10	x	x	22*	42	9
Nc1c(C(=O)Nc2ccccc2)sc2nc(-c3ccco3)ccc12	0.08	12	70	61	19*	80*	18*
COC(=O)c1sccc1NC(=O)Nc1cccc(F)c1	1.7	-9	x	x	-1	-19	x
COc1ccc(OCC(=O)NNC(=O)C(=O)N2CCCC2)cc1	1.8	-5	93	101	2	13	x
COc1ccc2nc3ccccc3nc2c1N	-0.068	x	x	x	26*	x	3
CCOc1cc(/C=C2/C(=O)N(c3ccccc3)N=C2C)ccc1OC(=O)c1ccco1	x	1	112	93	27*	30	1
Cc1nc2cc(N=NC3=C(O)CCCC3=O)ccc2s1	-0.58	-4	87	101	0	25	x
COc1cc(OC)cc(C(=O)NNC(=S)Nc2ccc(S(N)(=O)=O)cc2)c1	-0.63	0	x	x	21*	x	25*
c1ccc(CN2CCN(c3ncnc4c3[nH]c3ccccc34)CC2)cc1	-3.7*	89*	3.9*	8	15*	0	10
Cc1cccc(NC2=CC(=O)CC(C)(C)C2)c1C	-0.6	0	x	x	2	x	x
COCCCn1c(SCC(=O)Nc2ccc(C)cc2)nc2ccccc2c1=O	0.23	4	x	x	6	0	x
Cc1csc(SC(C)c2nc3scc(-c4ccccc4)c3c(=O)[nH]2)n1 (centres undefined)	x	x	x	x	1	x	x
CCC(C)n1c(NC(=O)c2ccccc2)c(C#N)c2nc3ccccc3nc21 (centres undefined)	x	49	x	x	27*	12	4
Cc1ccc(/C=N/Nc2nc(N3CCCCC3)nc(N3CCCCC3)n2)o1	-1.7	42	x	x	-2	-33	x
COc1cccc(C(=O)N2CCN(C3CCN(Cc4ccccc4)CC3)CC2)c1OC	x	x	x	x	1	x	x
